Screening results: PubChem, The Scripps Research Institute Molecular Screening Center
An excerpt weighted towards active compounds, which were near 3.5% of everything screened.
GPR151 activ: activators of human GPR151. Q8TDV0. PathHunter beta-arrestin GPR151 cells, luminescence. activation, % at 11.2 µM. 650,000 compounds, 1% hits; in the data active means activation above about 4.9%;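 further: 0% = median of compound wells and 100% = cells with positive control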
FBW7 activator: activators of human E3 ligase FBW7 | Q969H0 | AlphaScreen FBW7–phospho-cyclin E peptide binding, activator screen | normalized activity (activation), % at 26.1 µM | 650,000 compounds, 0.13% hits; in the data active means normalized activity above about 1.9%;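 further: purified mutant Fbw7 with reduced substrate affinity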
TEAD-YAP inh: TEAD-YAP interaction inhibition | HEK-TIYL cells, TEAD-Gal4/YAP UAS-luciferase luminescence | inhibition, % at 9.12 µM | 640,000 compounds, 1.4% hits | AID 1259422; in the data active means inhibition above about 32%;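 further: 0% = median of test compound wells and 100% = reference inhibitor wells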
MITF inh: inhibitors of human MITF; inhibition, % at 2.6 µM; AlphaScreen MITF homodimerization, bead proximity signal; AID 1259374; 650,000 compounds, 0.91% hits; O75030; in the data active means inhibition above about 50%;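 further: 0% = vehicle wells with protein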
Target sequence (O75030 whole entry, looked up): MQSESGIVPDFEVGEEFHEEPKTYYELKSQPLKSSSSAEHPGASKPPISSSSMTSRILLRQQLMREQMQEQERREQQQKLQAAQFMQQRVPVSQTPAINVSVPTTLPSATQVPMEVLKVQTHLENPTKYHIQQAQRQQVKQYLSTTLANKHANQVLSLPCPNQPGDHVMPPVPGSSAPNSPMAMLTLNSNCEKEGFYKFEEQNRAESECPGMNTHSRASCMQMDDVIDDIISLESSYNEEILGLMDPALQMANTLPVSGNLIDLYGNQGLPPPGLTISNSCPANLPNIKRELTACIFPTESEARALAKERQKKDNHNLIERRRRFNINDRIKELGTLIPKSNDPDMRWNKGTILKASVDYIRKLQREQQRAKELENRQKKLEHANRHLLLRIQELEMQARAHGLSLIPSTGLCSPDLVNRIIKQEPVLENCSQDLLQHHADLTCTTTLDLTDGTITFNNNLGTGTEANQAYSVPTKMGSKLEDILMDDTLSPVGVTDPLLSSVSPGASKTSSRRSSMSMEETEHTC
* hit, by the source's call.

SMILES	GPR151 activ	FBW7 activator	TEAD-YAP inh	MITF inh
O=C(CCC(=O)OCC(=O)c1ccc(Cl)cc1)Nc1cccc(O)c1	0	0	9	5
CC(C)(C)C(=O)Nc1ccc(C(=O)Nc2cccc(O)c2)cc1	-2	0	64*	8
O=C(Cc1ccc2c(c1)OCO2)Nc1cc(Nc2ccccc2-c2nn[nH]n2)c(C(F)(F)F)cn1	-1	1	5	10
Cc1ccc(/C=C2\SC(=O)N(c3cccc(Cl)c3)C2=O)o1	-1	0	-9	11
Oc1ccccc1/C=N\Nc1ncc(F)c(N2CCOCC2)n1	0	-1	-27	88*
O=C1CC(c2ccc(Cl)cc2)CC2=C1C(c1ccc3c(c1)OCO3)Nc1ccccc1N2 (stereo not given)	-1	1	8	20
Nc1cccc(-c2cccc(C(=O)NCCCN3CCCC3=O)c2)c1	0	0	41*	0
CN(Cc1ccsc1)C(=O)CCC1(Cc2ccc(Cl)cc2)CCC(=O)N1 (stereo not given)	0	0	0	-4
OCCCCNCc1c(F)cccc1Cl	-1	0	4	-9
O=C(CSc1nc2sc3c(c2c(=O)n1-c1ccccc1)CCC3)Nc1ccccc1[N+](=O)[O-]	1	0	-1	7
COc1cccc(/C=N/N2C(=O)CSC2=S)c1O	0	-2	-13	77*
COc1ccccc1N=C/C(C(=O)C(F)(F)F)=C(\O)c1cccs1	-2	1	50*	13
COc1ccc(CCNC(CC(=O)Nc2ccc(Oc3ccccc3)cc2)C(=O)O)cc1 (stereo not given)	-1	1	-4	2
CCOC(=O)CCCN(Cc1ccc(C(F)(F)F)cc1)S(=O)(=O)c1ccc(C(C)C)cc1	-1	0	9	2
NC(=O)c1ccc2nc(-c3ccccc3)sc2c1	-11	0	73*	1
O=C(COc1ccccc1F)NCc1ccccc1	-1	0	-13	21
CN(C)CCCN(CCCN(C)C)Cc1ccc(Cl)cc1	0	0	-8	37
C=CCN1/C(=C/C=C/c2sc3ccccc3[n+]2CC=C)Sc2ccccc21	-1	0	89*	45
CCOc1ccc2c(c1)C(C)=CC(C)(C)N2S(=O)(=O)c1ccc(Br)cc1	1	0	61*	5
COc1ccc(NC(=O)C2=C(C)NC3=C(C(=O)CCC3)C2c2ccc(C)c([N+](=O)[O-])c2)cc1 (stereo not given)	1	0	0	3
Fc1ccccc1CSc1nnnn1-c1ccccc1F	-1	2.3*	-13	21
Cc1cc(C(=O)N/N=C\c2cc(C(C)(C)C)ccc2O)n[nH]1	-1	0	-2	5
COc1ccc(-c2c(C)c3cc(OS(C)(=O)=O)ccc3oc2=O)cc1OC	2	0	-4	2
COc1cccc2cc(-c3csc(N)n3)c(=O)oc12	-9	0	49*	0
COc1ccc(C2C=C(c3cccc(Br)c3)Nc3nnnn32)cc1OC (stereo not given)	1	0	3	0
SMILES	GPR151 activ	FBW7 activator	TEAD-YAP inh	MITF inh
CCc1nnc2sc(-c3ccc(NC(=O)COc4ccc(OC)cc4)cc3)nn12	-1	1	7	10
O=[N+]([O-])c1ccccc1-c1cnn(-c2ccccc2)c1	-1	0	-52	9
Oc1c(CN2CCN(Cc3ccc4cccnc4c3O)CC2)ccc2cccnc12	-2	0	38*	114*
Cc1ccc(/C=c2\sc3nc4ccccc4n3c2=O)s1	-1	0	54*	-5
COc1ccc(CN2CCN(C(=O)c3ccccc3OC)CC2)cc1OCc1ccccc1	-2	0	2	41
CCC(CC)=NNC(=O)C(C)Sc1ccc(Cl)cc1 (stereo not given)	-1	0	-6	3
O=C1OC(c2cccc([N+](=O)[O-])c2)=N/C1=C\C=C\c1ccccc1[N+](=O)[O-]	1	0	0	-9
COc1ccc(CNC(=O)CSc2nc3cc4c(cc3cc2C#N)OCCO4)cc1	3	0	61*	4
O=C(N/N=C\c1ccc(O)cc1)c1ccccn1	-7	0	42*	6
Cc1ncc([N+](=O)[O-])n1S(=O)(=O)c1cccc2ccccc12	0	2.3*	5	0
O=C(O)CCn1c(SCc2cc(=O)n3cc(Br)ccc3n2)nc2ccsc2c1=O	1	0	2	1
Nc1ccc(NC(=O)c2ccc(C(=O)Nc3ccc(N)cc3N)cc2)c(N)c1	0	0	2	14
Cc1ncn(-c2ccc(Nc3nccc(-c4ccc(C#N)c(N5CCN(C)CC5)c4)n3)cc2)n1	-2	0	51*	-2
COc1ccc(C(=O)OCc2cccc([N+](=O)[O-])c2)cc1	4	0	2	-3
Cn1c(=O)c2c(nc3n2CC(=O)N3c2ccc3c(c2)CCC3)n(C)c1=O	0	0	9	13
CNC(=O)c1ccccc1Nc1cc(Nc2ccc3[nH]cc(C(=O)C(=O)N(C)C)c3c2)ncc1C(F)(F)F	-1	0	51*	19
CN(C)c1ccc(/C=C2/SC(=Nc3ccccc3)N(Cc3ccccc3)C2=O)cc1	0	0	-15	1
